# An excerpt weighted towards active compounds, which were near 16% of everything screened.
# DT40 TDP1 CPT = qHTS for Inhibitors of human tyrosyl-DNA phosphodiesterase 1 (TDP1): qHTS in cells in presence of CPT; 12% of 420,000 active; Potency, µM (series often up to 46.2 µM), most hits filed as inhibitors; chicken DT40 Tdp1-/-;hTDP1 cells + 20 nM CPT, ATP luminescence, 48 h; also: nearly all actives have a fitted effect of over 55% in size
#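 Cell growth measured by CellTiter-Glo luminescence after a minimum 48 h, 37 C compound exposure with 20 nM CPT in Tdp1-knockout DT40 cells stably expressing hTDP1, seeded 400/well; qHTS titration format.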
# DT40 TDP1 no CPT = qHTS for Inhibitors of human tyrosyl-DNA phosphodiesterase 1 (TDP1): qHTS in cells in absence of CPT. 15% of 420,000 active. Potency, µM (top dose mostly 46.2 µM), most hits filed as inhibitors. DT40 Tdp1-/- hTDP1 cells, no CPT, ATP luminescence, 48 h; also: nearly all actives have a fitted effect of over 55% in size
#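 Seeded 400 DT40-hTDP1 cells/well (vehicle DMSO, no 20 nM CPT); pinned compounds; ≥48 hr at 37 °C; CellTiter-Glo luminescence as viability measure.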
# miR-21 act = qHTS Assay for Modulators of miRNAs and/orActivators of miR-21; HeLa miR-21 FLuc reporter, luciferase, 48 h; Potency, µM (top dose mostly 38.3 µM), most hits filed as activators; 340,000 tested, under 10 active; AID 2288, 2010;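 also: miR-21 action dims this reporter so a rising signal means less miR-21 action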
#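 HeLa miR-21-FLuc reporter line, endogenous miR-21; 2000 cells/well in DMEM/10% FBS; compound titration up to ~40uM final, 48 h, 37 degree Celsius; luciferase detection reagent, 15 min lysis, CCD luminescence.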
# uPA surface inh = qHTS for Inhibitors of Cell Surface uPA Generation. cell surface uPA generation assay, qHTS. Potency, µM (top dose mostly 38.3 µM), actives largely listed as inhibitors. 0.31% of 330,000 active; active = well fitted inhibition curve with a large enough effect; inconclusive = small, poorly fitted or top-dose-only effect; inactive = no such curve, though single readings can be large or run the other way; tested in mouse RAW 264.7 cells; also: nearly all actives have a fitted effect of over 55% in size
# TDP1 inh = qHTS Assay for Inhibitors of Tyrosyl-DNA Phosphodiesterase (TDP1); Tyrosyl-DNA phosphodiesterase 1 (Homo sapiens), Q9NUW8; 0.28% of 350,000 active; Potency, µM (doses to about 130 µM), most hits filed as inhibitors; recombinant TDP1, AlphaScreen DNA substrate cleavage; also: nearly all actives have a fitted effect of over 40% in size
# Target sequence (Q9NUW8 whole entry, looked up): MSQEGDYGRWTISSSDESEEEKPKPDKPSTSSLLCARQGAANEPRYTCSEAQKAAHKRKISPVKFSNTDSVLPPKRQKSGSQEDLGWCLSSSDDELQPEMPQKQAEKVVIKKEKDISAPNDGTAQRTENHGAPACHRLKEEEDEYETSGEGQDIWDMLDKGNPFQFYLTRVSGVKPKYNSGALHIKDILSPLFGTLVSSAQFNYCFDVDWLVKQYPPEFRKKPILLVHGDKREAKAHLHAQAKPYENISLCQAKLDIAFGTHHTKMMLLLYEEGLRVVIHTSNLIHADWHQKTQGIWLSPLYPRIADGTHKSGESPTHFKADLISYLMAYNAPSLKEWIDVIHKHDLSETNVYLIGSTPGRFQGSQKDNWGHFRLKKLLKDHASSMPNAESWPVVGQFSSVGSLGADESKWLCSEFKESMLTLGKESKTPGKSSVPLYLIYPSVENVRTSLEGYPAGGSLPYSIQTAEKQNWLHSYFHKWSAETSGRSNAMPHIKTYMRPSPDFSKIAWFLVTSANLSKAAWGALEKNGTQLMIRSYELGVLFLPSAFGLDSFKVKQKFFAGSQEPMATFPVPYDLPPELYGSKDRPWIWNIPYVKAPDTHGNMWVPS
#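 Compounds were preincubated with Tdp1 (1 nM final) for 15 min at room temperature before substrate (15 nM final) started a 5 min reaction; beads (10 ug/ml final) were then added for 10 min before AlphaScreen detection.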
# Numbers stand for hits; - = inactive; ? = inconclusive; . = not tested or not shown. Unless noted, calls follow the shape of the dose curve; as a rule, active = well fitted curve in the direction sought with a large enough effect; inconclusive = small, poorly fitted or top-dose-only effect, or another doubt; inactive = no such curve, though single readings can be large; an effect the other way counts as inactive or inconclusive.
SMILES,DT40 TDP1 CPT,DT40 TDP1 no CPT,miR-21 act,uPA surface inh,TDP1 inh
CC1(C)CC(=O)C=C(Nc2cccc(C(F)(F)F)c2)C1,-,?,.,-,.
COc1cc(OC)cc(C(=O)NCC(=O)OCC(=O)NC2CCCc3ccccc32)c1 (stereo not given),-,-,.,-,-
COc1cc(OC)cc(C(=O)N2CCN(c3ccccc3F)CC2)c1,-,?,-,-,-
Cc1ccc(OCC(=O)Nc2nonc2-c2ccc(Br)cc2)cc1,-,-,-,.,-
O=S1(=O)CC(N2CCCC2)CN1CCc1ccccc1 (stereo not given),-,-,.,.,.
COc1ccc(C)c2sc(N(Cc3cccnc3)C(=O)CCc3ccccc3)nc12,?,15µM,-,.,-
CCCCNC(=O)/C(C#N)=C/c1ccc(-c2ccc(S(=O)(=O)N3CCOCC3)cc2)o1,7.3µM,10µM,-,-,-
Cc1ccc(C(C(=O)NCC2CCCO2)N(C(=O)c2snc(C(N)=O)c2N)c2ccc(F)cc2)o1 (stereo not given),-,?,-,-,.
O=C1C2C3C=CC(C3)C2C(=O)N1c1ccncc1 (stereo not given),-,-,-,-,-
OC(c1ccc(F)c(F)c1)c1nc(-c2cccc(C(F)(F)F)c2)cs1 (stereo not given),16.4µM,?,.,.,.
CN1CCN(c2ccccc2NC(=O)c2sc3ccccc3c2Cl)CC1,?,20.6µM,-,-,-
CCC(=O)N1CCc2cc(OC)c(OC)cc2C1COc1ccc(C(=O)OC)cc1 (stereo not given),?,?,-,.,-
O=C(CN1C(=O)NC(Cc2c[nH]c3ccccc23)C1=O)Nc1cccc(S(=O)(=O)N2CCOCC2)c1 (stereo not given),?,?,-,-,-
COc1ccc(-c2cc(C(=O)Nc3c(C)nn(Cc4ccc(Cl)cc4)c3C)no2)cc1,-,?,-,.,-
CCN1C(N(C)C)=NC[C@@H]1Cc1ccccc1,-,-,.,-,-
COc1ccccc1NC(=O)Cc1cccc2ccccc12,?,?,-,-,.
c1ccc(-c2nnc(-c3ccccn3)nn2)nc1,15µM,?,.,-,.
O=C(COc1cccc(C(F)(F)F)c1)Nc1ccc(S(=O)(=O)N2CCCC2)cc1,23µM,?,-,.,-
COc1ccc(C(=O)N2CCN(S(=O)(=O)c3ccc(Br)cc3)CC2)cc1,18.4µM,?,.,-,-
O=C(Nc1nnc([C@@H]2C[C@H](O)[C@@H](CO)O2)s1)c1ccccc1Cl,-,-,.,.,.
O=C(c1ccco1)N1CCN(C(c2coc3ccc(Cl)cc3c2=O)c2nnnn2C2CCCC2)CC1 (stereo not given),?,?,.,-,.
O=C(Cc1ccccc1)Nc1ccc(Br)c(Cl)c1,-,-,-,-,-
CCCn1c(SCC(=O)NCCc2ccc(OC)c(OC)c2)nc2c1c(=O)n(C)c(=O)n2C,-,-,-,-,-
CC(C)(C)c1ccc(O)c(N=Cc2cc(Br)ccc2O)c1,?,26µM,-,-,-
COc1ccc2nc(Nc3nc(CSc4ccc(C)cc4)cc(=O)[nH]3)nc(C)c2c1,?,18µM,-,-,-
SMILES,DT40 TDP1 CPT,DT40 TDP1 no CPT,miR-21 act,uPA surface inh,TDP1 inh
C=C(C)COc1ccc(-c2[nH]ncc2Oc2cccc(OC)c2)c(O)c1,?,13µM,-,-,-
Cc1ccc(C(Nc2ccccn2)c2ccc3cccnc3c2O)cc1 (stereo not given),21µM,5.8µM,-,.,.
CCCS(=O)(=O)c1nc(S(=O)(=O)c2ccc(C)cc2)c(NCCCn2ccnc2)s1,-,-,-,-,-
Cc1cccc(Cn2cc(/C=C/[N+](=O)[O-])c3ccccc32)c1,23.1µM,?,?,-,-
O=C(CN1C(=O)/C(=C/c2ccc(Cl)cc2)SC1=S)NC1C=CS(=O)(=O)C1 (stereo not given),6.51µM,5.8µM,-,-,-
CCCN1CCN(c2ncnc3sc(C(=O)Nc4ccc(N(CC)CC)cc4C)c(C)c23)CC1,23.1µM,14.6µM,-,.,-
O=C(NCc1ccccc1)C(c1ccco1)N(C(=O)c1ccccn1)c1ccccc1 (stereo not given),-,-,-,-,.
COc1ccccc1N(C)S(=O)(=O)c1ccc(Cl)c(C(=O)NCc2cccnc2)c1,?,?,.,-,-
COc1ccccc1N(C)S(=O)(=O)c1ccc(Cl)c(C(=O)Nc2ccccc2N2CCOCC2)c1,3.66µM,1.46µM,.,-,.
Cc1ccc(S(=O)(=O)N2CCC(=O)N([C@H](COC(=O)Nc3ccccc3)Cc3ccccc3)CC2)cc1,?,18µM,.,.,.
CS(=O)(=O)N(CC(=O)N1CCCC1)c1cccc(Cl)c1Cl,-,?,-,-,-
N#CCCN(C(=O)COC(=O)c1ccc(S(=O)(=O)Nc2ccccc2)cc1)c1ccccc1,-,-,-,-,-
Cc1cc(CSc2ccccc2)ccc1NC(=O)c1ccc(Br)cc1,-,?,-,-,-
N=c1c2c(ncn1Cc1ccco1)Oc1c(ccc3ccccc13)C2c1ccccc1 (stereo not given),?,?,-,-,-
Cc1cc(N2C(=O)C(O)=C(C(=O)c3cc4ccccc4o3)C2c2ccc(OC(C)C)cc2)no1 (stereo not given),?,16µM,-,-,-
CN(C)c1ccc(/C=C2/CCc3ccccc32)cc1,14µM,10µM,.,.,.
CS(=O)(=O)c1ccccc1C(=O)NC1CCCc2ccccc21 (stereo not given),-,-,-,-,-
O=C(Nc1cc([N+](=O)[O-])ccc1F)C1CC1,-,-,-,-,-
COc1cc(C(=O)N2CCN(c3ccc([N+](=O)[O-])cc3)CC2)ccc1OCc1c(C)noc1C,?,16.4µM,-,-,-
CCc1nc2ccccc2c(C(=O)OCC(=O)Nc2cccc(S(=O)(=O)NC3=NCCCCC3)c2)c1C,16µM,4.6µM,?,-,.
CCC(=O)N1CCc2cc(Br)cc(S(=O)(=O)CCC(=O)Nc3cccc(Cl)c3)c21,?,?,-,.,-
CC(C)CN(C(=O)COC(=O)C12CC3CC(CC(O)(C3)C1)C2)C1CCS(=O)(=O)C1 (stereo not given),-,-,-,-,-
CCOc1ccc(NC(=O)CN2CCN(c3ccc(F)cc3)CC2)cc1,-,-,-,-,.
COc1ccc(Nc2nc(-c3ccc(OC)cc3)c(CCC(=O)O)s2)cc1,-,-,-,-,-
COc1cccc(NC(=O)COc2ccc(C(=O)N3CCN(C)CC3)cc2)c1,-,-,-,.,-
CN(C)c1ccc(/C=N/NC(=O)c2nnn(-c3nonc3N)c2CN(C)c2ccccc2)cc1,-,-,-,-,-

# Screening data deposited in PubChem by National Center for Advancing Translational Sciences (NCATS).
